One may read the AC50 as the midpoint of the concentration-response curve, whichever way the signal moves.

Results filed as inconclusive are left out. The source made the active and inactive calls. Rule for the calls: active = hit-call score of the fitted dose curve at least 0.9, where 1 is the maximum; inconclusive = response in the unintended direction; inactive = score below 0.9.

Sequence of Cytochrome P450 3A4 (Homo sapiens) (P08684 whole entry, looked up): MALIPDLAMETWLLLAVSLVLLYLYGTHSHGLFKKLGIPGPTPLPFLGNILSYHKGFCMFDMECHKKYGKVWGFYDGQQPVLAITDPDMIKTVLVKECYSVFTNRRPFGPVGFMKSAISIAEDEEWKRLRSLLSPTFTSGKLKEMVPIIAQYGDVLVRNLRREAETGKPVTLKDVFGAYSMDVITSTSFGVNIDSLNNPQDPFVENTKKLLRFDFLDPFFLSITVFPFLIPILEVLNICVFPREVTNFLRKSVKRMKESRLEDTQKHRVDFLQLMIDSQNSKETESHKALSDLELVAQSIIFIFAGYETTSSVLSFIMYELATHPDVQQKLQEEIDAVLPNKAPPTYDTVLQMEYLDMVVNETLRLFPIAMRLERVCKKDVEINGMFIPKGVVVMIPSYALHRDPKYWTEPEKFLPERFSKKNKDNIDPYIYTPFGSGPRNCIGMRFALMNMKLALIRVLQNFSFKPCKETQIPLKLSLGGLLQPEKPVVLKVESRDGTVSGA

Read-out in this experiment: Cytochrome P450 3A4 (Homo sapiens) (UniProt P08684)
As to the kind of experiment: CLD_CYP3A4_6hr: CellzDirect (CLD) Gene Expression Assay for xenobiotic metabolism (CYP3A4) at 6 hours (AID 2283680). How it is done: CLD_6hr is a cell-based, multiplexed-readout assay that uses hepatocyte, a human liver primary cell, with measurements taken at 6 hours after chemical dosing in a 96-well plate.CLD_CYP3A4_6hr is one of 16 assay component(s) measured or calculated from the CLD_6hr assay. It is designed to make measurements of mRNA induction, a form of inducible reporter, as detected with chemiluminescence signals by Quantitative Nuclease Protection Assay (qNPA) technology.Data from the assay component CLD_CYP3A4_6hr was analyzed at the endpoint, CLD_CYP3A4_6hr, in the positive analysis fitting direction relative to DMSO as the negative control and baseline of activity. Using a type of inducible reporter, gain-of-signal activity can be used to understand changes in the reporter gene as they relate to the gene CYP3A4. Furthermore, this assay endpoint can be referred to as a primary readout. To generalize the intended target to other relatable targets, this assay endpoint is annotated to the cyp intended target family, where subfamily is xenobiotic metabolism.
Human hepatocyte cultures were treated daily for two consecutive days with fresh dosing solutions containing appropriate concentrations of the 320 ToxCast chemicals (chemical identities were blinded to CellzDirect and other ToxCast collaborators), vehicle control (0.2% DMSO), and positive control inducers as summarized in Table 1. Due to the large number of treatment groups and chemicals examined, the ToxCast chemicals were divided into two groups (spanning two independent cultures of hepatocytes from separate donor preparations (Hu778: ToxCast plates 1 and 2; Hu776: ToxCast plates 3 and 4). Each preparation of human hepatocyte cultures was treated with respective vehicle control, medium only control, set of six positive controls/reference chemicals for the five hepatic receptor pathways, and a subset of eight of the ToxCast chemicals (indoxacarb, pyrithiobac-sodium, norflurazon, cyhalofop-butyl, methomyl, thiram, acetochlor, and propiconazole). These replicate data, coupled with internal replicates designed within the blinded ToxCast chemical library, provided additional data to evaluate interindividual differences between hepatocyte preparations and their potential impact on chemical profiles.Cell morphology and integrity were evaluated using phase-contrast microscopy as an indicator of hepatocyte cell health (Tyson & Green, 1987). Cultures for each treatment group (i.e., media, vehicle [0.2% DMSO], positive control inducers [multiple concentrations], and the ToxCast chemicals [multiple concentrations]) were observed and cell morphology was assessed relative to vehicle control cultures at each harvest time point (0, 6, 24, or 48 h). […] Images were evaluated at the conclusion of the study to assess changes in cell integrity and account for the effects of chemical exposure on uncharacteristic changes in concentration-dependent gene expression profiles. The results from these determinations of apparent cytotoxicity were annotated (yes/no) alongside the corresponding qNPA data for reference.At the conclusion of each treatment period, hepatocyte cultures (96-well) were washed with 1 volume of HBSS, lysed by addition of 25 ul ArrayPlate lysis buffer (HTG, Tucson, AZ), and 70 ul/well of Denaturation Oil, denatured by incubation at 95C for 10 min, and frozen at approximately -70C until analysis by nuclease protection assay (qNPA) (Roberts et al., 2007). For qNPA analysis, cell lysates were thawed at 50C for approximately 30 min, qNPA probes were added, and samples were incubated at 95C for 10 min to begin the detection process by denaturing the target RNA, dissociating the duplexes and secondary structure hybridization. At the conclusion of the hybridization period, S1 nuclease reagent was added to each sample to digest all nonprotected nucleotides at 50C for 60-90 min. […]
As for `CCCN(CCC)c1c([N+](=O)[O-])cc(S(N)(=O)=O)cc1[N+](=O)[O-]`, the outcome was inactive.
The same measure, in the same setting: the entry for `CCc1nn(C)c(C(=O)NCc2ccc(C(C)(C)C)cc2)c1Cl` is “inactive”; for `CON(C)C(=O)Nc1ccc(Cl)c(Cl)c1` it is “inactive”.
For `Cc1ccc(-c2c(Cl)nc(C#N)n2S(=O)(=O)N(C)C)cc1`, the AC50 is 1.89 µM (active).
For the compound `C=CC1(C)OC(=O)N(c2cc(Cl)cc(Cl)c2)C1=O` (stereo not drawn), the compound was classed as inactive.
Turning to `CCOc1cc(Oc2ccc(C(F)(F)F)cc2Cl)ccc1[N+](=O)[O-]`, the AC50 was 5.4 µM (active).
Consider `COP(N)(=O)SC` (stereo not drawn), for which the compound was classed as inactive.
`COc1nc(C)nc(NC(=O)NS(=O)(=O)c2ccccc2Cl)n1`: the result was inactive.
On to `CC(C)C1(C)N=C(c2nc3ccccc3cc2C(=O)O)NC1=O` (stereo not drawn), for which the call was inactive.
On to `CC1=C(C(=O)Nc2ccccc2)SCCO1`, for which the call was inactive.
On to `CCCC1COC(Cn2cncn2)(c2ccc(Cl)cc2Cl)O1` (stereo not drawn), for which the compound was called inactive.
Still for that read-out and setting: the same measure for `CNC(=O)ON=CC(C)(C)SC`: “inactive”; for `N#Cc1nn(-c2c(Cl)cc(C(F)(F)F)cc2Cl)c(N)c1S(=O)C(F)(F)F` (stereo not drawn): “inactive”.
For `CCNc1nc(Cl)nc(NC(C)C)n1`, the AC50 is 20 µM (active).
Consider `COC(=O)C(C)Oc1ccc(Oc2ccc(Cl)cc2Cl)cc1` (stereo not drawn), for which the compound was classed as inactive.
Turning to `C#CCOS(=O)OC1CCCCC1Oc1ccc(C(C)(C)C)cc1` (stereo not drawn), the AC50 was 1.89 µM (active).
Regarding `C=CCC1=C(C)C(OC(=O)C2C(C=C(C)C)C2(C)C)CC1=O` (stereo not drawn), the call was inactive.
On to `CCON=C(CC)C1=C(O)CC(c2c(C)cc(C)cc2C)CC1=O` (stereo not drawn), for which the compound was called inactive.
Same read-out and setting: the entry for `N#CC(CCc1ccc(Cl)cc1)(Cn1cncn1)c1ccccc1` (stereo not drawn) is “inactive”.
With `COC(=O)N(OC)c1ccccc1COc1ccn(-c2ccc(Cl)cc2)n1`, the call was inactive.
On the same count and under the same terms, the entry for `Cc1c(F)c(F)c(COC(=O)C2C(/C=C(\Cl)C(F)(F)F)C2(C)C)c(F)c1F` (stereo not drawn) is “inactive”.
With `CCCCNC(=O)OCC#CI`, the AC50 was 1.89 µM (active).
Take `COP(=S)(OC)Oc1nc(Cl)c(Cl)cc1Cl`: the outcome was inactive.
Consider `COc1cnc(OC)n2nc(NS(=O)(=O)c3c(OCC(F)F)cccc3C(F)(F)F)nc12`, for which the AC50 is 8.34 µM (active).
Regarding `OC(c1ccc(Cl)cc1)(c1cncnc1)c1ccccc1Cl` (stereo not drawn), the call was inactive.
Turning to `CCCCOC(=O)c1ccccc1C(=O)OCCCC`, the compound was classed as inactive.
Turning to `COC(=O)C=C(C)OP(=O)(OC)OC`, the call was inactive.
On the same count and under the same terms, the entry for `COc1nc(NC(C)C)nc(NC(C)C)n1` is “inactive”.
For the compound `CCOC(=O)CC(SP(=S)(OC)OC)C(=O)OCC` (stereo not drawn), the outcome was inactive.
As for `CCOC(=O)C(Cl)Cc1cc(-n2nc(C)n(C(F)F)c2=O)c(F)cc1Cl` (stereo not drawn), the compound was classed as inactive.
In the case of `CC(C)Oc1cc(-n2nc(C(C)(C)C)oc2=O)c(Cl)cc1Cl`, the concentration at half-maximal activity (AC50) was 1.89 µM (active).
For `COc1nc(C)nc(NC(=O)NS(=O)(=O)c2ccccc2CCC(F)(F)F)n1`, the compound was called inactive.
Consider `CNC(=S)S`, for which the call was inactive.

The values above are taken from PubChem BioAssay (EPA / NIEHS).
